Molecules are shown by their SMILES. Unmarked numbers belong to inactive results. Results filed as inconclusive are left out. Activity calls are given as the source filed them. Calls come from the whole dose curve; as a rule, active = well fitted curve in the direction sought with a large enough effect; inconclusive = small, poorly fitted or top-dose-only effect, or another doubt; inactive = no such curve, though single readings can be large; an effect the other way counts as inactive or inconclusive.

The record followed here is PubChem BioAssay (NCATS).

One test can be described thus: qHTS to identify inhibitors of the type 1 interferon - major histocompatibility complex class I in skeletal muscle: primary screen against the NCATS LOPAC collection (AID 1347405). For activity change, negative = inhibition: % is set by controls: 0 for no effect and ±100 for the full control effect.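 Note: lytic HiBiT luminescence reporting HLA-B protein level.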 Note: potency is the fitted concentration of half-maximal effect. The following applies: iHSKM muscle cells, IFN-b-induced MHC-I HiBiT luminescence, 24 h; series mostly up to 45.9 µM; activity change, negative = inhibition: at the top concentration. An outline of the steps:
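Immortalized human C25cl48 myoblasts with HiBiT knocked into endogenous HLA-B*08:01 were stimulated with 4.0 ng/ml IFN-beta and given compounds in a 7-point, 1:4.3 titration from 46 uM final; after 24 hrs, lytic HiBiT luminescence was read.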
`O=c1c(-c2ccc(O)cc2)coc2cc(O)cc(O)c12`: the Potency is 17.8 µM (active).

Take `CNCCCC12CCC(c3ccccc31)c1ccccc12`: the “activity change, negative = inhibition” value is -28.5%.

Take `CCN1CCCC1CNC(=O)c1cc(S(=O)(=O)CC)c(N)cc1OC` (configuration not stated): the “activity change, negative = inhibition” value was 0.43%.

Take `COc1cc2nc(N3CCN(C(=O)C4COc5ccccc5O4)CC3)nc(N)c2cc1OC` (configuration not stated): the “activity change, negative = inhibition” value is -4.37%.

Turning to `CC(C)C(=O)Nc1ccc([N+](=O)[O-])c(C(F)(F)F)c1`, the “activity change, negative = inhibition” value is -19.7%.

On to `CCOC(=O)C(C)(C)Oc1ccc(Cl)cc1`, for which the “activity change, negative = inhibition” value was 2.68%.

Regarding `CC(=O)OCC(CCn1cnc2cnc(N)nc21)COC(C)=O`, the “activity change, negative = inhibition” value is 5.89%.

In the case of `O=C(c1ccc(F)cc1)C1CCN(CCn2c(=O)[nH]c3ccccc3c2=O)CC1`, the “activity change, negative = inhibition” value is -5.38%.

`CN(C)CCOC(c1ccccc1)c1ccccc1`: the “activity change, negative = inhibition” value is 0.937%.

Another test in a line: qHTS to identify inhibitors of the type 1 interferon - major histocompatibility complex class I in skeletal muscle: primary screen against the NCATS Pharmaceutical Collection (AID 1347407).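 Note: luminescence of HiBiT knocked into endogenous HLA-B as interferon-induced MHC class I level; % is set by controls: 0 for no effect and ±100 for the full control effect.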 The note with it: human skeletal muscle cells, IFN-b-induced MHC-I HiBiT luminescence, 24 h; series mostly up to 45.9 µM; activity change, negative = inhibition: at the top concentration. The essentials:
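HLA-B HiBiT myoblasts, dexamethasone-free growth medium + 4 ng/ml IFN-b; compounds pinned 1 h after seeding, […] from 46 uM; 24 h, 37 C, 5% CO2; lytic HiBiT detection, 10 min RT, luminescence.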
Background: In qHTS, concentration-response curves come from the screen itself.
For `CNCCCC12CCC(c3ccccc31)c1ccccc12`, the “activity change, negative = inhibition” value was 2.17%.

Regarding `CN(C)C(=N)N=C(N)N`, the “activity change, negative = inhibition” value is 10.3%.

As for `CC#C[C@]1(O)CC[C@H]2[C@@H]3CCC4=CC(=O)CCC4=C3[C@@H](c3ccc(N(C)C)cc3)C[C@@]21C`, the “activity change, negative = inhibition” value was -13%.

`CCN1CCCC1CNC(=O)c1cc(S(=O)(=O)CC)c(N)cc1OC` (configuration not stated): the “activity change, negative = inhibition” value was 1.72%.

With `CC(COc1ccccc1)N(CCCl)Cc1ccccc1` (configuration not stated), the “activity change, negative = inhibition” value is -2.64%.

Turning to `Fc1ccc([C@@H]2CCNC[C@H]2COc2ccc3c(c2)OCO3)cc1`, the “activity change, negative = inhibition” value was -29.1%.

In the case of `CCCCc1oc2ccccc2c1C(=O)c1cc(I)c(OCCN(CC)CC)c(I)c1`, the “activity change, negative = inhibition” value was -16.1%.

In the case of `O=C1Cc2cc(CCN3CCN(c4nsc5ccccc45)CC3)c(Cl)cc2N1`, the “activity change, negative = inhibition” value was 13.4%.

With `O=c1c(O)c(-c2ccc(O)c(O)c2)oc2cc(O)cc(O)c12`, the “activity change, negative = inhibition” value is -4.3%.

`COc1cc2c(c(OC)c1OC)-c1ccc(OC)c(=O)cc1[C@@H](NC(C)=O)CC2`: the “activity change, negative = inhibition” value is -21.9%.

For `CC1(C)O[C@H]2CC(=O)OC[C@]23[C@H]2CC[C@@]4(C)[C@H](c5ccoc5)OC(=O)[C@H]5O[C@]54[C@]2(C)C(=O)C[C@@H]13`, the “activity change, negative = inhibition” value is 6.34%.

As for `Cc1ccccc1N1C(=O)c2cc(S(N)(=O)=O)c(Cl)cc2NC1C` (configuration not stated), the “activity change, negative = inhibition” value was 4.59%.

Turning to `CC1(CN2CCC(n3c(=O)[nH]c4ccccc43)CC2)OCc2ccccc2-n2cccc21` (configuration not stated), the “activity change, negative = inhibition” value is -11.4%.

As to `OCCN1CCN(CCCN2c3ccccc3Sc3ccc(C(F)(F)F)cc32)CC1`, the “activity change, negative = inhibition” value is -26%.

Regarding `CCOC(=O)C(C)(C)Oc1ccc(Cl)cc1`, the “activity change, negative = inhibition” value was 7.37%.

For `CN(C)C(=O)C(CCN1CCC(O)(c2ccc(Cl)cc2)CC1)(c1ccccc1)c1ccccc1`, the “activity change, negative = inhibition” value is -8.1%.

As for `CS(=O)(=O)Nc1ccc([N+](=O)[O-])cc1Oc1ccccc1`, the “activity change, negative = inhibition” value is -11.7%.

Regarding `O=C(Nc1ccc([N+](=O)[O-])cc1Cl)c1cc(Cl)ccc1O`, the “activity change, negative = inhibition” value was -4.5% [at 19 µM].

On to `O=C(c1ccc(F)cc1)C1CCN(CCn2c(=O)[nH]c3ccccc3c2=O)CC1`, for which the “activity change, negative = inhibition” value was -14.5%.

Take `COC(=O)Nc1nc2ccc(C(=O)c3cccs3)cc2[nH]1`: the “activity change, negative = inhibition” value was -26%.

`C[C@@H]1CC(=O)NN=C1c1ccc(NN=C(C#N)C#N)cc1`: the Potency entry is “inactive”.

Consider `CN(C)CCOC(c1ccccc1)c1ccccc1`, for which the “activity change, negative = inhibition” value is -6.02%.

Another test in a line: qHTS for inhibitors of adenylyl cyclases using a fission yeast platform: a pilot screen against the NCATS LOPAC library (AID 1347410).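 Note: plate controls were DMSO vehicle for no effect and DPI positive control for full effect.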 The note with it: S. pombe CHP2027, fbp1-GFP fluorescence, 18 h, yeast expressing mammalian AC9 and human GNAS; series mostly up to 57.5 µM; activity, positive = inhibition (GFP gain): at the top concentration. The essentials: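 Read-out: fbp1-GFP fluorescence by laser scanning cytometry (488 nm laser), a gain of signal when AC/cAMP-PKA signalling is inhibited. Strain CHP2027 expressing AC9, GNAS and PDE4D2; compounds at up to 57 µM; 18 h, 30C.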
Turning to `O=c1c(-c2ccc(O)cc2)coc2cc(O)cc(O)c12`, the “activity, positive = inhibition (GFP gain)” value was -0.438%.

For `COc1cc2nc(N3CCN(C(=O)c4ccco4)CC3)nc(N)c2cc1OC`, the “activity, positive = inhibition (GFP gain)” value was 0.137%.

Consider `CNCCCC12CCC(c3ccccc31)c1ccccc12`, for which the “activity, positive = inhibition (GFP gain)” value is -0.438%.

For the compound `CN(CCOc1ccc(NS(C)(=O)=O)cc1)CCc1ccc(NS(C)(=O)=O)cc1`, the “activity, positive = inhibition (GFP gain)” value is 0.74%.

Consider `CC#C[C@]1(O)CC[C@H]2[C@@H]3CCC4=CC(=O)CCC4=C3[C@@H](c3ccc(N(C)C)cc3)C[C@@]21C`, for which the “activity, positive = inhibition (GFP gain)” value is -0.438%.

In the case of `CCN1CCCC1CNC(=O)c1cc(S(=O)(=O)CC)c(N)cc1OC` (configuration not stated), the “activity, positive = inhibition (GFP gain)” value is 0.0719%.

`Fc1ccc([C@@H]2CCNC[C@H]2COc2ccc3c(c2)OCO3)cc1`: the “activity, positive = inhibition (GFP gain)” value was -0.438%.

Consider `COc1ccc(CCN(C)CCCC(C#N)(c2ccc(OC)c(OC)c2)C(C)C)cc1OC` (configuration not stated), for which the “activity, positive = inhibition (GFP gain)” value was -0.438%.

With `CN1C2CCC1CC(OC(=O)C(CO)c1ccccc1)C2` (configuration not stated), the compound was called inactive.

In the case of `COc1cc2nc(N3CCN(C(=O)C4COc5ccccc5O4)CC3)nc(N)c2cc1OC` (configuration not stated), the “activity, positive = inhibition (GFP gain)” value is -0.438%.

In the case of `CCCCc1oc2ccccc2c1C(=O)c1cc(I)c(OCCN(CC)CC)c(I)c1`, the “activity, positive = inhibition (GFP gain)” value was -0.438%.

`CC(C)C(=O)Nc1ccc([N+](=O)[O-])c(C(F)(F)F)c1`: the “activity, positive = inhibition (GFP gain)” value is 0.239%.

For `Clc1ccccc1C(c1ccccc1)(c1ccccc1)n1ccnc1`, the “activity, positive = inhibition (GFP gain)” value was 0.554%.

`O=C1Cc2cc(CCN3CCN(c4nsc5ccccc45)CC3)c(Cl)cc2N1`: the “activity, positive = inhibition (GFP gain)” value was 0.155%.

Regarding `O=c1c(O)c(-c2ccc(O)c(O)c2)oc2cc(O)cc(O)c12`, the “activity, positive = inhibition (GFP gain)” value is 0.0905%.

`COc1cc2c(c(OC)c1OC)-c1ccc(OC)c(=O)cc1[C@@H](NC(C)=O)CC2`: the “activity, positive = inhibition (GFP gain)” value is -0.0719%.

As to `OCCN1CCN(CCCN2c3ccccc3Sc3ccc(C(F)(F)F)cc32)CC1`, the “activity, positive = inhibition (GFP gain)” value is -0.438%.

In the case of `CCOC(=O)C(C)(C)Oc1ccc(Cl)cc1`, the “activity, positive = inhibition (GFP gain)” value was -0.438%.

Consider `CC(=O)OCC(CCn1cnc2cnc(N)nc21)COC(C)=O`, for which the “activity, positive = inhibition (GFP gain)” value is -0.438%.

For `CN(C)C(=O)C(CCN1CCC(O)(c2ccc(Cl)cc2)CC1)(c1ccccc1)c1ccccc1`, the “activity, positive = inhibition (GFP gain)” value is -0.0905%.

Consider `CS(=O)(=O)Nc1ccc([N+](=O)[O-])cc1Oc1ccccc1`, for which the “activity, positive = inhibition (GFP gain)” value is -0.438%.

With `O=C(Nc1ccc([N+](=O)[O-])cc1Cl)c1cc(Cl)ccc1O`, the “activity, positive = inhibition (GFP gain)” value was 1.15%.

On to `CC(C)Cc1ccc(C(C)C(=O)O)cc1` (configuration not stated), for which the “activity, positive = inhibition (GFP gain)” value is -0.146%.

In the case of `O=C(c1ccc(F)cc1)C1CCN(CCn2c(=O)[nH]c3ccccc3c2=O)CC1`, the “activity, positive = inhibition (GFP gain)” value was 0.202%.

Regarding `COC(=O)Nc1nc2ccc(C(=O)c3cccs3)cc2[nH]1`, the “activity, positive = inhibition (GFP gain)” value is -0.438%.

`CN(C)CCOC(c1ccccc1)c1ccccc1`: the “activity, positive = inhibition (GFP gain)” value is -0.438%.
